Source: PubChem BioAssay
Rows were chosen to be rich in hits. Some 5.5% of all compounds tested hit in one or more screens of this group.
uPA surface inh: qHTS for Inhibitors of Cell Surface uPA Generation; cell surface uPA generation assay, qHTS; Potency, µM (doses to about 38.3 µM), usual class: inhibitors; 330,000 compounds, 0.31% hits; active means well fitted inhibition curve with a large enough effect; inconclusive means small, poorly fitted or top-dose-only effect; inactive means no such curve, though single readings can be large or run the other way; tested in mouse RAW 264.7 cells; further: nearly all actives have a fitted effect of over 55% in size
VP16 counter: VP16 counterscreen qHTS for inhibitors of ROR gamma transcriptional activity; Drosophila S2 Gal4-VP16 UAS-luciferase, luminescence, 20 h; Potency, µM (doses to about 53.6 µM), actives largely listed as inhibitors; 310,000 compounds, 3.5% hits; AID 2546, 2010;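 further: Gal4-VP16 expression switched on by copper sulfate through the metallothionein promoter; nearly all actives have a fitted effect of over 50% in size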
Mito fusion yeast: qHTS Assay for Small Molecule Inhibitors of Mitochondrial Division or Activators of Mitochondrial Fusion | Potency, µM (titrated, usually from 46.1 µM), actives largely listed as activators | S. cerevisiae fusion-defective mutant growth rescue, CellTiterGlo 48 h | AID 485298, 2010 | 320,000 compounds, 0.23% hits; further: nearly all actives have a fitted effect of over 45% in size
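S. cerevisiae fusion-defective temperature-sensitive mutants (e.g. fzo1-1, mgm1-5) grown 48 h at 37C in YPEG (ethanol/glycerol non-fermentable) medium with 23 nl compound per well; growth rescue read as CellTiterGlo luminescence.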
BCR signal inh: qHTS Assay to Find Inhibitors of Chronic Active B-Cell Receptor Signaling; ABC-DLBCL IkBa-CBG/CBR reporter, luminescence ratio, 4 h; Potency, µM (top dose mostly 46.1 µM), actives largely listed as inhibitors; 340,000 compounds, 0.05% hits; AID 493014, 2011; active means well fitted inhibition curve with a large enough effect in the signal ratio, with a control signal flat, not every such curve was filed as active; inconclusive means small, poorly fitted or top-dose-only effect, or effect the other way, or a change in a side signal; the % refers to the signal ratio
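Cell line TMD8 (human ABC DLBCL), stably expressing tet-inducible CBG68-IkBa fusion and CBR; IMDM/0.5% FBS; cpd up to 46 uM; dox induction, 4 h, 37C/5% CO2; dual luminescence; green/red ratio; MG132 control.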
a7 integrin act: qHTS for Activators of Integrin-Mediated Alleviation for Muscular Dystrophy. 350,000 compounds, 0.064% hits. Potency, µM (highest dose often 38.3 µM), actives largely listed as activators. alpha7betagal myoblasts, beta-gal FDG fluorescence, 48 h; further: nearly all actives have a fitted effect of over 60% in size
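Alpha7betagal+/- myoblasts (passage 13) were plated 16-24 hr, then exposed to compounds (1:260 dilution of DMSO stock) for 48 hours at 37C. After MPER lysis, β-galactosidase reporter activity was read as FDG fluorescence (ex 480/em 540) after 30 minutes.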
RORgamma inh: qHTS for inhibitors of ROR gamma transcriptional activity | Drosophila S2 Gal4-RORgamma UAS-luciferase reporter, 20 h | Potency, µM (titrated, usually from 53.6 µM), actives largely listed as inhibitors | 310,000 compounds, 5.4% hits | AID 2551, 2010; further: nearly all actives have a fitted effect of over 60% in size
Target sequence (P51450 whole entry, looked up, the tested form may be a part): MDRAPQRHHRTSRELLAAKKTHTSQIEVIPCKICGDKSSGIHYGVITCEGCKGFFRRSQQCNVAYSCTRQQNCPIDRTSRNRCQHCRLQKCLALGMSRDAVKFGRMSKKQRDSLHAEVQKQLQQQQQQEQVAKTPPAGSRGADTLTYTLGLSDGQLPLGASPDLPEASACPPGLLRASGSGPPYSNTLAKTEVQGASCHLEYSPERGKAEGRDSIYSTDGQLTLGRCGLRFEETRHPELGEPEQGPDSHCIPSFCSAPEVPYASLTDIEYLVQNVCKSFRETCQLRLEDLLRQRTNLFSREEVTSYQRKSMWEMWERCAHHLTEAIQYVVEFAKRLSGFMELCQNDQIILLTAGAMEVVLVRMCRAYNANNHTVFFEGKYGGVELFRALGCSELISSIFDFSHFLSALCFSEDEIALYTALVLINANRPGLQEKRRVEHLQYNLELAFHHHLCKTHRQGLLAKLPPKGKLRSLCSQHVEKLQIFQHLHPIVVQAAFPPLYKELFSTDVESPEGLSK
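Drosophila Schneider cells stably carrying a metallothionein-driven Gal4 DBD–ROR gamma fusion and a UAS-Photinus luciferase reporter were exposed to compound for 1 hr, then induced with copper sulfate (700 uM final) for 20 hr at ambient temperature before luminescence reading.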
A number is an active result; i = inactive; ? = inconclusive; nt = no result shown; [ ] = another dose, or the depositor's remark. Unless noted, the call rests on the fitted dose curve; in most records, active means well fitted curve in the direction sought with a large enough effect; inconclusive means small, poorly fitted or top-dose-only effect, or another doubt; inactive means no such curve, though single readings can be large; an effect the other way counts as inactive or inconclusive.

SMILES	uPA surface inh	VP16 counter	Mito fusion yeast	BCR signal inh	a7 integrin act	RORgamma inh
COc1ccc(-n2cc(-c3ccc(C)cc3)[n+]3c2SCC3)cc1	i	7.94µM	i	i	?	i
Cc1nn(CC(=O)Nc2ccc3nc4n(c(=O)c3c2)CCCC4)c(C)c1[N+](=O)[O-]	i	i	i	i	i	i
O=C(CSc1n[nH]c(-c2ccccn2)n1)Nc1ccccc1F	i	5.01µM	i	i	i	3.55µM
Cc1cccc(C(=O)N[C@H](C(=O)Nc2nc3ccccc3[nH]2)C(C)C)c1	2.82µM	?	i	?	i	?
CCNC(=O)c1c(NC(=O)C2COc3ccccc3O2)sc2c1CCCC2 (stereo not given)	i	11µM	i	i	i	?
Cn1c(=O)[nH]c(=O)c2c1nc(N1CCCCC1)n2C/C=N/Nc1ccc(C(=O)O)cc1	i	?	i	?	i	7.1µM
Cc1cc2nc(SCC(=O)Nc3ccccc3C(=O)O)[nH]c2cc1C	i	i	i	?	i	i
COc1ccc(C)cc1NC(=S)NNC(=O)c1ccccc1Cl	nt	i	i	?	i	?
COc1cccc(C(=O)Nc2nc3ccccc3[nH]2)c1	i	10µM	i	?	i	4µM
O=C(COc1ccccc1F)NCc1ccc(-n2cccc2)cc1	i	i	i	i	i	i
CCCCCCN1C[C@@H](n2cc(COC(=O)c3ccccc3)nn2)[C@H](O)C[C@@H]1c1ccc(OC)cc1	nt	nt	nt	nt	i	nt
O=C(Nc1nc2c(F)cc(F)cc2s1)c1ccco1	?	?	i	?	i	i
COc1ccc(OC)c2c(C)cc(C)nc12	i	i	i	?	i	12.6µM
Cc1nc(NCc2ccccc2)c2nc(-c3ccccc3)n(C3CCN(Cc4ccccc4)C3)c2n1 (stereo not given)	nt	i	nt	nt	nt	i
Cc1cccc2[nH]c3c(N4CC=C(c5ccc(F)cc5)CC4)ncnc3c12	i	?	i	?	i	i
COc1ccc(C(=O)CC(=O)c2ccc(F)cc2)cc1	i	nt	nt	nt	i	nt
Cc1csc(NC(=O)c2ccc(Br)s2)n1	i	?	i	?	i	10µM
Cc1cc2ncn(/N=C/c3cccnc3)c2cc1C	i	i	i	i	i	i
Oc1ccc(N=Nc2nc(-c3ccccc3)c(-c3ccccc3)[nH]2)cc1	i	?	i	?	i	13µM
CS(=O)(=O)N1CCC(C(=O)Nc2ccccc2Sc2ccccc2)CC1	i	5.62µM	i	?	i	?
O=C(/C=C/Nc1ccccc1F)c1cccs1	i	?	i	?	i	?
COc1cccc(C(=O)Nc2cccc3ccccc23)c1	i	i	i	i	i	i
O=C(Cc1ccccc1)Nn1c(-c2ccccc2)nc2ccccc2c1=O	i	i	i	i	i	i
O=C(Nc1cccc(F)c1)C1CCN(C(=O)NCc2ccccc2)CC1	i	i	i	i	i	i
CCOc1ccc(-c2cc(N)n(S(=O)(=O)c3ccc(OC)cc3)n2)cc1	i	i	i	i	i	i
SMILES	uPA surface inh	VP16 counter	Mito fusion yeast	BCR signal inh	a7 integrin act	RORgamma inh
C[C@H]1[C@H](C)CC[C@]2(C=O)CC[C@]3(C)C(=CC[C@@H]4[C@@]5(C)C[C@@H](O)[C@H](O)[C@@](C)(CO)[C@@H]5CC[C@]43C)[C@H]12	nt	?	nt	nt	nt	i
O=C(N/N=C/c1cc(O)ccc1Br)c1cccnc1	10µM	1.3µM	i	?	?	1.8µM
O=C(CCc1ccccc1)Nc1nnc(-c2ccc3c(c2)OCCO3)o1	i	?	i	i	i	6.3µM
Brc1ccc2c(c1)OCCOCCOc1cc(Br)ccc1OCCOCCOCCO2	i	i[0.365 µM]	i	i	i	?
O=C(CNC(=S)NC(=O)c1ccccc1Br)c1ccccc1	i	i	i	?	i	i
Cc1ccc(Cl)cc1NC(=S)N(Cc1cccnc1)Cc1ccccc1Cl	i	25.1µM	i	?	i	?
O=S(=O)(Nc1cccc(C(F)(F)F)c1)c1cccnc1	i	i	i	i	i	i
C/C=C(\C)C(=O)O[C@H]1C[C@@]2(C)CCC(C(C)C)C2(O)CC[C@@]1(C)O (stereo not given in full)	nt	i	nt	nt	nt	i
NC1=NN=C(N2N=C(c3ccccc3)CC2(O)C(F)(F)F)n2ncnc2C1 (stereo not given)	i	?	i	i	i	12.6µM
Cc1cc(N2CCC(C)CC2)nc(-n2nc(C)cc2C)n1	i	1.26µM	i	?	i	0.398µM
CC1CCc2c(sc(NC(=O)C3=COCCO3)c2C(N)=O)C1 (stereo not given)	7.9µM	nt	i	i	i	nt
O=C(CCc1ccccc1)Nc1nnc(-c2ccc3c(c2)CCCC3)o1	i	?	i	?	i	14µM
O=C(Cc1cccs1)NCCS(=O)(=O)N1CCN(c2cccc(Cl)c2)CC1	i	nt	i	i	i	nt
CC(C)(C)NC(=O)CSc1nc2ccc(NC(=O)CSc3nnnn3Cc3ccccc3)cc2s1	i	11µM	i	i	i	i
CCC(C)(C)C	nt	i	nt	nt	nt	i
COc1ccc(CNc2cc(-c3cccnc3)ncn2)c(OC)c1	nt	i	nt	nt	nt	i
O=C(/C(=C/c1ccc(Cl)cc1)c1nc2ccccc2[nH]1)c1cccs1	?	?	i	?	?	3.2µM
Cc1cccc(N=Nc2c(C)[nH]n(C(N)=S)c2=O)c1C	nt	1.58µM	i	?	nt	0.398µM
COc1ccc2nc(Nc3nc4cc5c(cc4s3)OCO5)sc2c1	i	11.2µM	i	?	i	4.47µM
Cn1cccc1/C=N/NC(=O)c1cc(-c2cccs2)nc2ccccc12	i	?	?	i	i	7.1µM
Cc1ccc([N+](=O)[O-])c(-c2n[nH]c(=S)n2-c2cccc(Cl)c2)c1	i	i	i	?	i	?
COc1ccccc1N(CC(=O)NC1CCCC1)S(=O)(=O)c1cccc(C(F)(F)F)c1	i	nt	i	?	?	nt
Cn1c(-c2c(N)n(-c3ccccc3)c3nc4ccccc4nc23)nc2ccccc21	i	3.5µM	?	i	i	1.1µM
O=C(COC(=O)CNC(=O)c1ccccc1F)Nc1ncc(Cl)cc1Cl	i	nt	i	i	i	nt
CCOc1ccc(-c2nc(CSCC(=O)N3CCN(c4cccc(OC)c4)CC3)c(C)o2)cc1	i	11.2µM	i	?	i	11.2µM
Cc1ccc(-c2nc(NCC3CCCO3)sc2C)cc1 (stereo not given)	i	i	i	i	i	11µM
COc1ccc(NC(=O)c2ccc(S(=O)(=O)N3CC(C)OC(C)C3)cc2)cc1 (stereo not given)	i	nt	nt	i	i	nt
Cc1cc(C)n(-c2nc(NCCN(C)C)c3c4c(sc3n2)CCCC4)n1	i	i	i	?	i	i
CCC(=O)Nc1ccc(-c2ccc(N3CCC(C)CC3)nn2)cc1	?	?	?	i	i	3.55µM
